Assays:
[1] = target: T1, Muscle, skeletal receptor tyrosine-protein kinase (Homo sapiens) (UniProt O15146); settings: at 1 µM;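 note: reported value is the mean percent inhibition of MuSK kinase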
T1 sequence (whole entry): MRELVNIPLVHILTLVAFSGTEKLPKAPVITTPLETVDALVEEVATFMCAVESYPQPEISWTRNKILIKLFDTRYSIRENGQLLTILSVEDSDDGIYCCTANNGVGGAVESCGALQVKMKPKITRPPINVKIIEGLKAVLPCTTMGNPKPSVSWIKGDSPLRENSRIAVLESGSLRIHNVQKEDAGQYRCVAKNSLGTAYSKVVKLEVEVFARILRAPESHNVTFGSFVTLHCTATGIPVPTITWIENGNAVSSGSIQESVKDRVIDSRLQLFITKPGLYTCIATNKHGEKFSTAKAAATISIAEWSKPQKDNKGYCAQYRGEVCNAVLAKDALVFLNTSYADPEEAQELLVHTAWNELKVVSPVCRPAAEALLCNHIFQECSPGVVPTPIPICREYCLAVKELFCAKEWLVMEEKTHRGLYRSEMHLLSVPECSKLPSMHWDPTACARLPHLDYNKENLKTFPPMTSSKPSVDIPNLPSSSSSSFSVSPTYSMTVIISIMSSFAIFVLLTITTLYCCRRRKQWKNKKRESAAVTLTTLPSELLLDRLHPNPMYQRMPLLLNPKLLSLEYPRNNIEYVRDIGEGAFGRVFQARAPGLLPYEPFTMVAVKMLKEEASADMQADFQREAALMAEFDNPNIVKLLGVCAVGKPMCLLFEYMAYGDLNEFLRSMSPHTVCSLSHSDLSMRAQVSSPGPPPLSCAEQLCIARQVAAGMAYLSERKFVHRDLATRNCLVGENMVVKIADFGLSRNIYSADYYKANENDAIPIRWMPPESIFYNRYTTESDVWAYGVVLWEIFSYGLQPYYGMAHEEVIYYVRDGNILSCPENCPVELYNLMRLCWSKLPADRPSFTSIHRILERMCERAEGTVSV

[2] = target: Platelet-derived growth factor receptor alpha (Homo sapiens) (UniProt P16234); settings: at 0.1 µM
[3] = target: Platelet-derived growth factor receptor alpha (Homo sapiens) (UniProt P16234); settings: at 1 µM
[4] = system: Platelet-derived growth factor receptor alpha (Homo sapiens), P16234 [D842V]; settings: at 0.1 µM
[5] = system: Platelet-derived growth factor receptor alpha (Homo sapiens), P16234 [D842V]; settings: at 1 µM
[6] = system: Platelet-derived growth factor receptor alpha (Homo sapiens), P16234 [T674I]; settings: at 0.1 µM
[7] = system: Platelet-derived growth factor receptor alpha (Homo sapiens), P16234 [T674I]; settings: at 1 µM
[8] = system: Platelet-derived growth factor receptor alpha (Homo sapiens), P16234 [V561D]; settings: at 0.1 µM
[9] = system: Platelet-derived growth factor receptor alpha (Homo sapiens), P16234 [V561D]; settings: at 1 µM
[10] = target: Platelet-derived growth factor receptor beta (Homo sapiens) (UniProt P09619); settings: at 0.1 µM;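 note: reported value is the mean percent inhibition of the kinase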
Chain of Platelet-derived growth factor receptor beta (Homo sapiens) (P09619 whole entry): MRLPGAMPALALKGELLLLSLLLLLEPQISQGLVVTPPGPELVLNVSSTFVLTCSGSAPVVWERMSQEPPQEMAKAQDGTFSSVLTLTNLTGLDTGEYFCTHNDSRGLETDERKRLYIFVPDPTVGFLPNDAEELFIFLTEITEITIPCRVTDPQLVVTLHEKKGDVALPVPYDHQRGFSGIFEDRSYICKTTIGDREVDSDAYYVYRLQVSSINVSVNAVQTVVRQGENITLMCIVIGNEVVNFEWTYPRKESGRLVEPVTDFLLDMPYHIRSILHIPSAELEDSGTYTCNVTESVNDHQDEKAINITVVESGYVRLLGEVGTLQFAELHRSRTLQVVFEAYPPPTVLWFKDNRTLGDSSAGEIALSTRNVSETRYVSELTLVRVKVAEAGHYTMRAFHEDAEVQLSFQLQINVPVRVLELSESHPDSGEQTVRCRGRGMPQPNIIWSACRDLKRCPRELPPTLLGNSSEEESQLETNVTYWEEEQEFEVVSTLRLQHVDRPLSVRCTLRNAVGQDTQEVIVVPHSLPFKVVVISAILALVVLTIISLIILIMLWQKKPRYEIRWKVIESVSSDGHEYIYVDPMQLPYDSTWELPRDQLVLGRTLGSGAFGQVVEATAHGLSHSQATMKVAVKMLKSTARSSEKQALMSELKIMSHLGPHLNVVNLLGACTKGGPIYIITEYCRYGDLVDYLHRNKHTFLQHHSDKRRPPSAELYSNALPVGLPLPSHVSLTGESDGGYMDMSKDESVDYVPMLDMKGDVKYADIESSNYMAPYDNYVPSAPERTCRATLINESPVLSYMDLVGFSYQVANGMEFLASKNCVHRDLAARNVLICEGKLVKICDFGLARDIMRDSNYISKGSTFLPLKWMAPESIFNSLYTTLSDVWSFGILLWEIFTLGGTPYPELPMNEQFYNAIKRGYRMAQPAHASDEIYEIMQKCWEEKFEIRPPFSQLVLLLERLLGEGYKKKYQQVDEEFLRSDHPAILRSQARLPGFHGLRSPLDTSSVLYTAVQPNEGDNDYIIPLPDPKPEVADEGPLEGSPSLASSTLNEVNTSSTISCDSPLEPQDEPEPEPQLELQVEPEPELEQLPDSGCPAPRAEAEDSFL

Chain of Platelet-derived growth factor receptor alpha (Homo sapiens), P16234 [T674I] (P16234 whole entry T674I): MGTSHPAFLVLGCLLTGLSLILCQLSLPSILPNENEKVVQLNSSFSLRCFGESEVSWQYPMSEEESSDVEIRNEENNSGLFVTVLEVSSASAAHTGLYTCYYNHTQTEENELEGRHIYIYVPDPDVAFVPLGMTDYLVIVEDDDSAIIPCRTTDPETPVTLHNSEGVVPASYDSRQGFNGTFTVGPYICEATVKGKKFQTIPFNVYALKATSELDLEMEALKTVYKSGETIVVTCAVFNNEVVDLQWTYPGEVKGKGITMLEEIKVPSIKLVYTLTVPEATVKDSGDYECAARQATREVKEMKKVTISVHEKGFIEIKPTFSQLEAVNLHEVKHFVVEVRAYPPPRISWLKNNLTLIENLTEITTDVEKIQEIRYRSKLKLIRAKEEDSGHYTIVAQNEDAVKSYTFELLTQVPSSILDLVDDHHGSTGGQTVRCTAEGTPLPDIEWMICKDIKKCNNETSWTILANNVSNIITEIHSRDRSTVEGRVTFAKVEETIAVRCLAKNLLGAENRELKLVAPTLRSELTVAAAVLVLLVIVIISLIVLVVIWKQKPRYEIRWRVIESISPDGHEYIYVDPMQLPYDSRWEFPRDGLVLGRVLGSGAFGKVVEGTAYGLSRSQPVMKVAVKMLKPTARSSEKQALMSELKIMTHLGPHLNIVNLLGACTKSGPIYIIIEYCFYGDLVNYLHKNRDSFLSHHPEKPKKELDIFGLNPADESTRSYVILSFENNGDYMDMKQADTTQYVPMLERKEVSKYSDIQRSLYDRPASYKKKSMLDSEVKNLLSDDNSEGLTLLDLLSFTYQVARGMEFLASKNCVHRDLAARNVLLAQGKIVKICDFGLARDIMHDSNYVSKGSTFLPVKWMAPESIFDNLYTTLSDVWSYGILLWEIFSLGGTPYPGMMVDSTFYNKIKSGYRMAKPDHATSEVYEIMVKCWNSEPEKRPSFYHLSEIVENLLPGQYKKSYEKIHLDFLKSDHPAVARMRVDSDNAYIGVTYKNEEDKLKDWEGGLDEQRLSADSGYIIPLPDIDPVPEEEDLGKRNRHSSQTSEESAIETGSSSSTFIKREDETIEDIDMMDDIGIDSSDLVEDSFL
Chain of Platelet-derived growth factor receptor alpha (Homo sapiens) (P16234 whole entry): as the sequence (P16234 whole entry T674I) above, with I674T counted along it
Chain of Platelet-derived growth factor receptor alpha (Homo sapiens), P16234 [D842V] (P16234 whole entry D842V): as the sequence (P16234 whole entry T674I) above, with I674T, D842V counted along it
Chain of Platelet-derived growth factor receptor alpha (Homo sapiens), P16234 [V561D] (P16234 whole entry V561D): as the sequence (P16234 whole entry T674I) above, with V561D, I674T counted along it

Compound	inhibition [1] [%]	inhibition [2] [%]	inhibition [3] [%]	inhibition [4] [%]	inhibition [5] [%]	inhibition [6] [%]	inhibition [7] [%]	inhibition [8] [%]	inhibition [9] [%]	inhibition [10] [%]
[O-][S+]1CCN(Cc2ccc(-c3ccc4ncnc(Nc5ccc(OCc6ccccc6)c(F)c5)c4c3)o2)CC1	3.05	3.33	4.2	2.67	1.42	2.19	3.59	0.45	3.92	1.19
O=C1NC(=O)C(c2ccccc2Cl)=C1Nc1cccc(O)c1	6.51	5.26	9.63	0.89	-0.58	1.6	2.66	1.34	2.14	4.9
c1cnn2ncc(-c3ccnc(Nc4ccc5c(c4)OCCO5)n3)c2c1	26.9	16.1	51.5	6.44	40.6	16.9	74.7	23.3	61.7	18.4
Cc1ccc(NC(=O)c2ccnc(N3CCCC3)c2)cc1-c1ccc(C(=O)NCC2CC2)cc1	9.18	9.86	20.7	3.63	5.68	6.03	5.86	2.7	11.8	6.34
COC(=O)Nc1nc2cc(Oc3cccc(NC(=O)Nc4cc(C(F)(F)F)ccc4F)c3)ccc2[nH]1	32.3	48.6	80.2	2.6	8.72	4.75	37.5	40.7	87.4	11.4
CCn1c(-c2nonc2N)nc2ccncc21	1.96	8.83	7.48	0.54	1.96	2.72	1.31	2.31	3.59	0.36
Cc1cccc(-c2n[nH]cc2-c2ccc3ncccc3n2)n1	2.87	10.7	55.3	18.8	68.7	1.71	0.07	12.3	53	2.42
Cc1nnc(-c2ccc(C)c(-c3ccc(C(=O)Nc4cccc(C#N)c4)cc3)c2)o1	2.91	7.61	15.8	0.78	2.5	3.31	6.79	3.46	5.28	6.49
Cn1cc(C=C2C(=O)Nc3cccnc32)c2ccccc21	12.8	19.5	65.3	9.02	47.1	5.86	20.2	12.4	58.7	12.5
COc1ccc(-c2coc3ncnc(N)c23)cc1	9.1	8.72	16.2	3.41	6.25	5.4	5.37	6.46	28	3.23
NCc1ccc(-c2nc(-c3ccc(Cl)c(O)c3)c(-c3ccncc3)[nH]2)cc1	2.08	6.86	25.6	6.11	31	2.74	2.2	5.6	25.9	7.07
COc1ccc(COc2ccc(Cc3cnc(N)nc3N)cc2OC)cc1	9.52	10.9	15.7	0.95	1.88	2.62	1.3	2.4	5.93	8.68
COC(=O)Nc1nc2cc(Oc3ccc(NC(=O)Nc4cccc(C(=O)O)c4)cc3)ccc2[nH]1	2.82	10.8	39.3	0.99	1.56	6.17	35.1	18.8	43.9	6.26
NC(=O)c1ccc(-c2nc(-c3ccccn3)c(-c3ccc4c(c3)OCO4)[nH]2)cc1	3.59	6.2	9.06	1.44	2.57	8.08	5.68	2.28	4.53	2.41
Fc1cccc(COc2ccc(Nc3ncnc4cc(-c5ccc[nH]5)sc34)cc2Cl)c1	6.25	9.2	15.6	2.17	4.7	4.02	4.37	2.42	5.59	3.02
COc1ccc2cc(-c3c(-c4ccncc4)nc(-c4ccc([S+](C)[O-])cc4)n3C)ccc2c1 (stereo not given)	3.4	2.55	10	2.12	4.78	3.93	2.95	-1.44	3.24	2.46
CCn1c(-c2nonc2N)nc2c(N3CCCC3)nccc21	3.11	-0.08	6.63	1.78	3.11	0.33	0.11	3.21	3.61	3.37

Compound	inhibition [1] [%]	inhibition [2] [%]	inhibition [3] [%]	inhibition [4] [%]	inhibition [5] [%]	inhibition [6] [%]	inhibition [7] [%]	inhibition [8] [%]	inhibition [9] [%]	inhibition [10] [%]
Cc1ccc(C(=O)NC2CCCCC2)cc1-c1ccc(C(=O)NCC2CC2)cc1	8.57	12.3	12.8	2.47	1.67	4.09	-1.01	1.21	17.2	6.66
CC1=C(C(=O)Nc2ccc3[nH]ncc3c2)C(c2ccc(F)cc2)NC(=O)N1 (stereo not given)	5.88	4.38	10.7	1.76	3.2	3.58	3.03	3.01	3.64	3.65
O=C1NC(=O)C(c2cccc(Cl)c2)=C1Nc1ccc(O)c(Cl)c1	2.41	6.23	15.1	4.44	6.47	1.04	1.36	2.63	9.34	0.85
CCCN1CCC=C(c2ccc(Nc3nc(Nc4ccccc4C(N)=O)c4cc[nH]c4n3)c(C)c2)C1	20.5	9.67	40.6	2.55	24.2	4.99	9.94	5.63	28.7	8.75
CCn1c(-c2nonc2N)nc2c(C#CC(C)(C)O)nc(OC[C@@H](N)c3ccccc3)cc21	2.97	3.38	30.9	3.93	39	1.39	27.6	-2.3	19.5	7.96
NC(=O)c1cccc(Nc2nccc(Nc3cccc4[nH]ncc34)n2)c1	15.3	23.7	71.3	13.2	67.7	-2.44	4.54	20.7	70.4	42.1
CC(C)=Cc1cccc2c1/C(=N/Nc1ccc(S(N)(=O)=O)cc1)C(=O)N2	36.3	20.3	64.9	12.2	58.5	7.43	46.5	15	62.5	17.4
CCn1c(-c2nonc2N)nc2cnc(Oc3cccc(NC(=O)c4ccc(OCCN5CCOCC5)cc4)c3)cc21	-1.35	5.93	9.57	1.95	4.64	4.39	9.13	3.13	3.7	2.12
COc1cccc(-n2ncc3c(N/N=C/c4cccc(F)c4)ncnc32)c1	11.4	13.6	49.5	10.6	48.1	6.11	22.2	8.22	41.1	12.2
COc1cc(C=NNc2ncnc3c2cnn3-c2ccccc2)ccc1O	43.8	28.2	78.2	24.6	79.5	13.7	39.1	15.1	68.9	18.1
CCn1c(-c2nonc2N)nc2cncc(C(=O)N3CCNCC3)c21	4.88	6.44	9.34	1.69	6.27	4.21	6.95	1.16	4.29	1.44
COc1ccccc1Nc1ncc(-c2ccccc2)o1	2.74	14.1	47.5	4.24	6.87	16.9	69.4	35.6	53.5	11.1
Nc1ncnc2occ(-c3ccc(NC(=O)Nc4cccc(C(F)(F)F)c4)cc3)c12	90.2	88.2	93.1	26.5	76.4	79.5	85	95.3	99	69.4
CC1=C(C(=O)Nc2ccc3[nH]ncc3c2)C(c2ccc3ccccc3c2)CC(=O)N1 (stereo not given)	5.45	8.08	14.6	2.86	5.83	3.54	5.01	5.52	7.45	2.15
CN1CCC(C(=O)Nc2n[nH]c3nnc(-c4ccccc4)cc23)CC1	5.06	5.74	16.5	3.37	3.2	6.86	7.55	7.2	6.38	2.43
CCn1c(-c2nonc2N)nc2c(C#CC(C)(C)O)nc(CN3CCCC3)cc21	4.26	7.83	13.1	3.09	5.71	2.75	0.39	2.19	6.46	3.33

Reference: ChEMBL document CHEMBL1961873, “Compounds: GSK PKIS; Assays: Nanosyn kinase panel” (2012)
